In PubChem BioAssay (NCI):
About 79,000 compounds went through this panel and 15% of them were active in at least one assay; those are over-represented in the sample as a whole. The source made the active and inactive calls. Rule as the data show it: active = growth inhibition above about 70%; inactive = the rest.

Key:
[1] = NCI Yeast Anticancer Drug Screen. Data for the mec2-1 strain (AID 157); conditions: S. cerevisiae mec2-1 strain, active compounds read high
Outline: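 Using mec2-1 yeast: add compound, measure growth, express inhibition versus vehicle-treated cultures.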

[2] = NCI Yeast Anticancer Drug Screen. Data for the rad14 strain (AID 159);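 also: 0% = growth of vehicle-treated control cultures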; conditions: S. cerevisiae rad14 strain growth inhibition, active compounds read high
Outline: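 DNA repair-defective yeast, compound-exposed; % growth inhibition derived by comparison with vehicle-treated controls.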

[3] = NCI Yeast Anticancer Drug Screen. Data for the sgs1 mgt1 strain (AID 161);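 also: 0% = growth of cultures given vehicle only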; conditions: S. cerevisiae sgs1 mgt1 strain, active compounds read high
Outline: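 Yeast cells carrying a defined DNA-repair defect were exposed to test compounds. Growth inhibition was measured relative to vehicle-treated controls.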

[4] = NCI Yeast Anticancer Drug Screen. Data for the cln2 rad14 strain (AID 165);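 also: 0% = growth equal to vehicle treated cultures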; conditions: S. cerevisiae cln2 rad14 strain, active compounds read high
Outline: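 Yeast strain cln2 rad14, bearing defects in cell cycle control and DNA repair, serves as the test system; values reflect growth inhibition compared with vehicle.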

[5] = NCI Yeast Anticancer Drug Screen. Data for the bub3 strain (AID 167); conditions: S. cerevisiae bub3 mutant strain, active compounds read high
Outline: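 In this screen, a yeast mutant lacking normal mitotic checkpoint function is challenged with compound. Relative growth versus vehicle gives the inhibition value.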

[6] = NCI Yeast Anticancer Drug Screen. Data for the wt2 strain (AID 169);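 also: 0% = growth of vehicle-treated yeast cultures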; conditions: S. cerevisiae wt2 strain growth inhibition, active compounds read high
Outline: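 Treated yeast vs. vehicle-treated yeast: growth inhibition determined.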

[7] = NCI Yeast Anticancer Drug Screen. Data for the mlh1 strain (AID 171);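 also: 0% = growth of vehicle-treated control cultures of the same strain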; conditions: S. cerevisiae mlh1 strain growth inhibition, active compounds read high
Outline: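 A yeast strain with a defined genetic lesion serves as the test organism. Cultures receive compound or vehicle, and growth is measured.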

[8] = NCI Yeast Anticancer Drug Screen. Data for the sgs1 strain (AID 173);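 also: 0% = growth of vehicle-only control cultures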; conditions: S. cerevisiae sgs1 mutant, active compounds read high
Outline: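 A genetically defined yeast mutant is incubated with the test compound, and its growth is compared to that of the same strain given vehicle.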

[9] = NCI Yeast Anticancer Drug Screen. Data for the mlh1 rad18 strain (AID 175); conditions: S. cerevisiae mlh1 rad18 strain growth inhibition, active compounds read high
Outline: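 Steps: expose repair-defective yeast to compound; measure growth; express inhibition against vehicle-treated controls.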

[10] = NCI Yeast Anticancer Drug Screen. Data for the rad18 strain (AID 177); conditions: S. cerevisiae rad18 mutant growth inhibition, active compounds read high
Outline: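 Measured value is growth inhibition of a yeast strain bearing a DNA repair alteration, referenced to vehicle-treated cells.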

[11] = NCI Yeast Anticancer Drug Screen. Data for the rad52 strain (AID 147);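 also: 0% = growth of vehicle-treated control cultures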; conditions: S. cerevisiae rad52 mutant growth inhibition, active compounds read high
Outline: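 Here a repair-compromised yeast strain receives each compound; its growth is then quantified and normalised to vehicle-only controls.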

[12] = NCI Yeast Anticancer Drug Screen. Data for the wt1 strain (AID 149);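 also: 0% = growth of vehicle-treated wt1 cultures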; conditions: S. cerevisiae wt1 strain (SPY 50644) growth inhibition, active compounds read high
Outline: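 wt1 strain grown with compound or vehicle; inhibition taken from the growth difference.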

[13] = NCI Yeast Anticancer Drug Screen. Data for the rad50EPP+ strain (AID 151);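 also: 0% = growth of vehicle-treated control cultures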; conditions: S. cerevisiae rad50 mutant strain, active compounds read high
Outline: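 Read-out is yeast growth inhibition relative to vehicle; cells used were the rad50EPP+ strain.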

[14] = NCI Yeast Anticancer Drug Screen. Data for the mgt1 strain (AID 153); conditions: S. cerevisiae mgt1 mutant growth inhibition, active compounds read high
Outline: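 Measured: inhibition of mgt1 yeast growth by compound, normalized to vehicle-treated cultures.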

[15] = NCI Yeast Anticancer Drug Screen. Data for the rad50 strain (AID 155);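 also: 0% = growth of vehicle-only cultures of the same strain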; conditions: S. cerevisiae rad50 strain growth inhibition, active compounds read high
Outline: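 DNA repair mutant yeast, compound exposure, growth read-out; inhibition is taken relative to vehicle.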

[16] = at 5.0 µM (retest, dose inferred, filed as 0.5)
[17] = at 50.0 µM (retest, dose inferred, filed as 5.0)

Measured: growth inhibition

COc1ccc(C(C)c2cc3c(cc2OCC(C)=O)OCO3)cc1 (stereo not drawn)
inactive: [1]; [16] -5% | [1]; at 11.0 µM 0% | [1]; at 33.0 µM -4% | [1]; [17] 7% | [1]; at 50.0 µM -15.1% | [2]; at 1.2 µM -2% | [2]; at 3.7 µM -3% | [2]; at 11.0 µM -3% | [2]; at 33.0 µM 1% | [2]; at 100.0 µM 38% | [3]; [16] -4% | [3]; [17] 35% | [3]; at 50.0 µM 9.55% | [4]; [16] -6% | [4]; [17] 9% | [4]; at 50.0 µM -48.7% | [5]; at 1.2 µM 2% | [5]; at 3.7 µM 8% | [5]; [16] 5% | [5]; at 11.0 µM 17% | [5]; at 33.0 µM 40% | [5]; [17] 66% | [5]; at 50.0 µM -26.4% | [6]; at 1.2 µM -3% | [6]; at 3.7 µM 4% | [6]; at 11.0 µM -5% | [6]; at 33.0 µM -6% | [7]; at 1.2 µM -3% | [7]; at 3.7 µM -4% | [7]; at 11.0 µM -4% | [7]; at 33.0 µM -3% | [8]; at 1.2 µM -3% | [8]; at 3.7 µM -2% | [8]; at 11.0 µM -1% | [8]; at 33.0 µM -4% | [9]; [16] -5% | [9]; [17] 45% | [9]; at 50.0 µM 11.4% | [10]; at 1.2 µM -2% | [10]; at 3.7 µM 2% | [10]; at 11.0 µM 6% | [10]; at 33.0 µM 11%
active: [1]; at 100.0 µM 73% | [5]; at 100.0 µM 86% | [6]; at 100.0 µM 75% | [7]; at 100.0 µM 76% | [8]; at 100.0 µM 77% | [10]; at 100.0 µM 84%

O=C(O)c1ccc2cc(Cl)c3ccccc3c2c1
active: [15]; [17] 93% | [15]; at 50.0 µM 94.9% | [1]; [17] 89% | [1]; at 50.0 µM 94% | [3]; [17] 93% | [3]; at 50.0 µM 93.9% | [4]; [17] 92% | [4]; at 50.0 µM 92.8% | [5]; [17] 86% | [5]; at 50.0 µM 91.4%
inactive: [11]; at 1.2 µM 1% | [11]; at 3.7 µM 9% | [11]; at 11.0 µM 28% | [11]; at 33.0 µM 55% | [11]; at 100.0 µM 67% | [12]; at 1.2 µM -4% | [12]; at 3.7 µM 3% | [12]; at 11.0 µM 11% | [12]; at 33.0 µM 30% | [12]; at 100.0 µM 43% | [13]; at 1.2 µM 3% | [13]; at 3.7 µM 9% | [13]; at 11.0 µM 17% | [13]; at 33.0 µM 24% | [13]; at 100.0 µM 21% | [14]; at 1.2 µM -1% | [14]; at 3.7 µM -4% | [14]; at 11.0 µM 15% | [14]; at 33.0 µM 41% | [14]; at 100.0 µM 60% | [15]; at 1.2 µM 2% | [15]; at 3.7 µM 12% | [15]; [16] 23% | [15]; at 11.0 µM 31% | [15]; at 33.0 µM 52% | [15]; at 100.0 µM 67% | [1]; at 1.2 µM -5% | [1]; at 3.7 µM 7% | [1]; [16] 1% | [1]; at 11.0 µM 25% | [1]; at 33.0 µM 44% | [1]; at 100.0 µM 54% | [2]; at 1.2 µM 0% | [2]; at 3.7 µM 7% | [2]; at 11.0 µM 20% | [2]; at 33.0 µM 42% | [2]; at 100.0 µM 58% | [3]; [16] 35% | [4]; [16] 30% | [5]; at 1.2 µM -4% | [5]; at 3.7 µM 1% | [5]; [16] 17% | [5]; at 11.0 µM 17% | [5]; at 33.0 µM 31% | [5]; at 100.0 µM 30% | [6]; at 1.2 µM -3% | [6]; at 3.7 µM 0% | [6]; at 11.0 µM 15% | [6]; at 33.0 µM 42% | [6]; at 100.0 µM 56% | [7]; at 1.2 µM 0% | [7]; at 3.7 µM 4% | [7]; at 11.0 µM 26% | [7]; at 33.0 µM 49% | [7]; at 100.0 µM 66% | [8]; at 1.2 µM 0% | [8]; at 3.7 µM 8% | [8]; at 11.0 µM 29% | [8]; at 33.0 µM 53% | [8]; at 100.0 µM 68% | [10]; at 1.2 µM 2% | [10]; at 3.7 µM 3% | [10]; at 11.0 µM 19% | [10]; at 33.0 µM 39% | [10]; at 100.0 µM 55%
